Assay outcomes (PubChem)
Hits are enriched below; roughly 3.5% of the tested compounds scored in any of these assays.
GPR151 ag: activators of human GPR151, primary screen, cell-based, PathHunter beta-arrestin, luminescence | PathHunter beta-arrestin GPR151 cells | actives 1% (n = 650,000) | G-protein coupled receptor 151 (Homo sapiens), Q8TDV0 | activation, % at 11.2 µM; in the data active = activation above about 4.9%;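 also: 0% = median of compound wells and 100% = cells with positive control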
Target sequence (Q8TDV0 whole entry, looked up): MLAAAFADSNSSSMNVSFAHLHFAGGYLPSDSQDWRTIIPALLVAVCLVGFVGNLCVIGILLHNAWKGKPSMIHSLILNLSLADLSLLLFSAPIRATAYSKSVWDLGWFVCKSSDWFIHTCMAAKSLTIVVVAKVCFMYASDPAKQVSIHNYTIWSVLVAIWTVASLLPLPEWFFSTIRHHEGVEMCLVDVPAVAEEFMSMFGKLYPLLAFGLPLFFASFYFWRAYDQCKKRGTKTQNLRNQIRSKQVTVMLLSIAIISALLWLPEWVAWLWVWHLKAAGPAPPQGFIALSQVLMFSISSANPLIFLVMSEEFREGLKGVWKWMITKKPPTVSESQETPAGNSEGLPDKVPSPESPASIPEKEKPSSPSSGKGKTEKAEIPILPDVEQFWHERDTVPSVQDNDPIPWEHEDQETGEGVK
FBW7 activator: FBW7 E3 ligase activators, primary screen, biochemical, AlphaScreen, human | F-box/WD repeat-containing protein 7 (Homo sapiens), Q969H0 | AlphaScreen FBW7–phospho-cyclin E peptide binding, activator screen | normalized activity (activation), % at 26.1 µM | actives 0.13% (n = 650,000); in the data active = normalized activity above about 1.9%;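 also: purified mutant Fbw7 with reduced substrate affinity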
MITF primary: MITF inhibitors, primary screen, biochemical, AlphaScreen, human; Microphthalmia-associated transcription factor (Homo sapiens), O75030; AlphaScreen MITF homodimerization, bead proximity signal; inhibition, % at 2.6 µM; actives 0.91% (n = 650,000); AID 1259374, 2018; in the data active = inhibition above about 50%;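 also: 0% = vehicle wells with protein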
TEAD-YAP block: TEAD-YAP interaction inhibition, primary screen, TEAD-YAP interaction inhibitor project, luminescence, HEK-TIYL cells | TEAD-Gal4/YAP UAS-luciferase luminescence | inhibition, % at 9.12 µM | actives 1.4% (n = 640,000) | AID 1259422, 2018; in the data active = inhibition above about 32%;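 also: 0% = median of test compound wells and 100% = reference inhibitor wells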
An asterisk follows results filed as active.

For O=C(O)CC(C(=O)O)N1C(=O)/C(=C/c2ccccc2F)SC1=S (stereo unspecified) the results were GPR151 ag 3, FBW7 activator 0, MITF primary 1 and TEAD-YAP block 7.
COc1cc(N2CCOCC2)ccc1Nc1cc(Nc2ccccc2C(=O)N(C)C)c(C(F)(F)F)cn1 was read as GPR151 ag 0, FBW7 activator 0, MITF primary 27 and TEAD-YAP block -1.
For CCCNc1ccnc2c(-c3cccc(/C=C/C(=O)O)c3)cnn12 the results were GPR151 ag -1, FBW7 activator 0, MITF primary -19 and TEAD-YAP block 64*.
`O=[N+]([O-])c1cccc(CN2CCN(S(=O)(=O)Cc3ccccc3)CC2)c1` gave GPR151 ag 4, FBW7 activator 0, MITF primary 31 and TEAD-YAP block 17.
Screening O=C(CSc1ccc([N+](=O)[O-])cn1)Nc1ccc(Oc2ccccc2)cc1 returned GPR151 ag -1, FBW7 activator 1, MITF primary -7 and TEAD-YAP block -15.
Screening N#CCC(=O)N/N=C/c1ccc2ccccc2c1O returned GPR151 ag 2, FBW7 activator -1, MITF primary 27 and TEAD-YAP block 11.
Screening O=C(NCCCN1CCCC1=O)c1cccc(N2CCc3ccccc3C2)n1 returned GPR151 ag 2, FBW7 activator 0, MITF primary -4 and TEAD-YAP block -10.
Screening CCCC1=NN2C(=N)/C(=C/c3cc(Cl)c(OCCOc4ccc(C)cc4)c(OCC)c3)C(=O)N=C2S1 returned GPR151 ag -1, FBW7 activator 0, MITF primary 6 and TEAD-YAP block -13.
CCc1nc2nc(C)cc(N3CCN(c4ccccc4OC)CC3)n2n1 was read as GPR151 ag -1, FBW7 activator 0, MITF primary -5 and TEAD-YAP block 34*.
For COc1ccc(-c2cc3ccc(OCC(N)=O)cc3oc2=O)cc1 the results were GPR151 ag 1, FBW7 activator 0, MITF primary -17 and TEAD-YAP block -56.
Screening O=C(COc1cccc(N2C(=O)C3C4C=CC(C5CC45)C3C2=O)c1)c1ccc(Cl)cc1 (stereo unspecified) returned GPR151 ag 1, FBW7 activator 0, MITF primary -1 and TEAD-YAP block 39*.
Screening Cc1cncc2cccc(NC3CCCN(C(=O)[C@H](C)O)C3)c12 (stereo partly specified) returned GPR151 ag 0, FBW7 activator -1, MITF primary 4 and TEAD-YAP block 62*.
Screening CCC(=O)Nc1nc(C)c(-c2csc(Nc3ccc(OC)cc3)n2)s1 returned GPR151 ag -1, FBW7 activator 0, MITF primary 11 and TEAD-YAP block 33*.
For CCOc1ccccc1C1NC(=O)NC(C)=C1C(=O)OCc1ccc2c(c1)OCO2 (stereo unspecified) the results were GPR151 ag -1, FBW7 activator 0, MITF primary 19 and TEAD-YAP block 7.
Screening CC1CCN(S(=O)(=O)c2ccc3nc(-c4cccnc4)cc(C(=O)O)c3c2)CC1 returned GPR151 ag 0, FBW7 activator 0, MITF primary -12 and TEAD-YAP block -3.
COC(=O)c1ccc2c(c1)C(=O)/C(=C/c1cccc(O)c1)O2 was read as GPR151 ag -2, FBW7 activator 0, MITF primary 13 and TEAD-YAP block 42*.
Screening FC(F)(F)c1ccccc1NC(=S)N/N=C1\CC2CC=CC12 (stereo unspecified) returned GPR151 ag -1, FBW7 activator 0, MITF primary 19 and TEAD-YAP block 47*.
For COc1ccc(C(CC(=O)O)NC(=O)c2cccc(C)c2)cc1 (stereo unspecified) the results were GPR151 ag 1, FBW7 activator 0, MITF primary 0 and TEAD-YAP block 13.
COc1ccc2nc(NC(=O)c3ccoc3C)sc2c1 was read as GPR151 ag -10, FBW7 activator 0, MITF primary 10 and TEAD-YAP block 59*.
For O=C(Nc1cccc([N+](=O)[O-])c1)c1cccc(S(=O)(=O)Nc2cccc(F)c2)c1 the results were GPR151 ag 0, FBW7 activator 0, MITF primary -16 and TEAD-YAP block 16.
`COc1ccccc1-n1c(SCC(=O)Nc2nccs2)nnc1-c1ccncc1` gave GPR151 ag -2, FBW7 activator 0, MITF primary 10 and TEAD-YAP block 62*.
`CC1=C(C(=O)c2ccccc2)C(C)C(C#N)=C(SCC(N)=O)N1` (stereo unspecified) gave GPR151 ag 0, FBW7 activator 1, MITF primary 17 and TEAD-YAP block 1.
`c1ccc(Nc2nc(-c3ccc(N4CCOCC4)nc3)nc3c2ncn3-c2ccsc2)cc1` gave GPR151 ag -1, FBW7 activator 0, MITF primary 15 and TEAD-YAP block 10.
`COc1ccc(CCNc2nc(Nc3cccnc3)nc3c2ncn3-c2ccsc2)cc1` gave GPR151 ag -3, FBW7 activator 0, MITF primary -10 and TEAD-YAP block 65*.
Cc1cc(NS(=O)(=O)c2ccc(NC(=O)CCCOc3ccc(Cl)cc3)cc2)no1 was read as GPR151 ag 2, FBW7 activator 2.9*, MITF primary 1 and TEAD-YAP block 4.
`CSCCCNC1CCN(c2ccc(CC(=O)NCCc3cccc(F)c3)cc2)CC1` gave GPR151 ag 0, FBW7 activator 0, MITF primary -20 and TEAD-YAP block 3.
Screening C/C(=N\NC(=O)c1cc(C)[nH]n1)c1ccc(Br)s1 returned GPR151 ag 0, FBW7 activator 1, MITF primary -2 and TEAD-YAP block -51.
`CCn1c(=O)c2c(nc3n2CCCN3c2ccc(Br)cc2)n(C)c1=O` gave GPR151 ag 0, FBW7 activator 0, MITF primary 2 and TEAD-YAP block 1.
For CCC(CC)C(=O)N1CCCC(c2nc(-c3cccc(OC)c3)no2)C1 (stereo unspecified) the results were GPR151 ag -1, FBW7 activator 0, MITF primary -1 and TEAD-YAP block 42*.
For COc1ccc(/C=C/C(=O)Nc2nc(CN3CCc4ccccc4C3)cs2)cc1OC the results were GPR151 ag 1, FBW7 activator 0, MITF primary -8 and TEAD-YAP block 45*.
`Cc1cc(C(=O)NCCCN2CCCC2=O)c2c(C)nn(-c3ccccc3)c2n1` gave GPR151 ag -1, FBW7 activator 1, MITF primary 4 and TEAD-YAP block 1.
`Cc1ccc(-n2[nH]c(C)c(C=NC34CN5CN(CN(C5)C3)C4)c2=O)cc1` gave GPR151 ag 1, FBW7 activator -1, MITF primary 6 and TEAD-YAP block 2.
CCOC(=O)c1ccccc1NC(=O)CN1C(=O)C(C)N(c2ccc(C)cc2)C1=O (stereo unspecified) was read as GPR151 ag 0, FBW7 activator 0, MITF primary 7 and TEAD-YAP block 46*.
`O=S(=O)(O)CCc1cc[n+](CC(O)CCl)cc1` (stereo unspecified) gave GPR151 ag -1, FBW7 activator 2.4*, MITF primary 4 and TEAD-YAP block 17.
